We go through seven molecules from PubChem BioAssay (EPA / NIEHS).

Results filed as inconclusive are left out. Active and inactive are the calls of the source. Rule for the calls, unless noted: active = hit-call score of the fitted dose curve at least 0.9, where 1 is the maximum; inactive = score below 0.9.

The target in test [1] is human RAR-related Orphan Receptor gamma (RORg), RORC (gene 6097) (UniProt P51449). The test is described as follows: ATG_RORg_TRANS: Attagene TRANS-FACTORIAL HepG2 Assay for human RAR-related Orphan Receptor gamma (RORg) (AID 2283011; active = hit-call score of the fitted dose curve at least 0.9, where 1 is the maximum). The essentials: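 Chimeric RORg-Gal4 transactivation in transfected HepG2; 24 h exposure; RT-PCR/capillary electrophoresis readout of reporter mRNA, DMSO baseline.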
Chain of human RAR-related Orphan Receptor gamma (RORg), RORC (gene 6097) (P51449 whole entry, looked up, the tested form may be a part): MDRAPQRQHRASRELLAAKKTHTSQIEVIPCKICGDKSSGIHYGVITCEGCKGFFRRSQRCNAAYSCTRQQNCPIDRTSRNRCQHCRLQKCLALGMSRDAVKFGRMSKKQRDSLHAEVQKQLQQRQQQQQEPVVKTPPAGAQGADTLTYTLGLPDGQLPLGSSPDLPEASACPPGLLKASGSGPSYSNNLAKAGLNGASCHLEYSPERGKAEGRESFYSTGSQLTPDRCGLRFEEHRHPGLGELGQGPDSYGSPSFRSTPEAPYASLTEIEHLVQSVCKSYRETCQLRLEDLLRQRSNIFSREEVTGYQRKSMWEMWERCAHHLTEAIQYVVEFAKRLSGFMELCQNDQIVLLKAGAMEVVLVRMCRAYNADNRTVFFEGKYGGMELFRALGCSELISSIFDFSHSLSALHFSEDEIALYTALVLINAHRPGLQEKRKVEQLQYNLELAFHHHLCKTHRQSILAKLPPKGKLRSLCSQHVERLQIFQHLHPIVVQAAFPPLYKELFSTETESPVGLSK

Test [2] deals with Retinoic acid receptor RXR-alpha (Homo sapiens) (UniProt P19793). The test is described as follows: ATG_RXRa_TRANS: Attagene TRANS-FACTORIAL HepG2 Assay for human Retinoid X Receptor alpha (RXRa) (AID 2283012; active = hit-call score of the fitted dose curve at least 0.9, where 1 is the maximum). The gist of the method:
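Transient transfection of human HepG2 with multiple GAL4-UAS reporter constructs; 24 h compound exposure; total RNA isolated, reverse-transcribed, PCR-amplified, 6-FAM labelled, HpaI-cut, resolved by capillary electrophoresis. Positive-direction fit versus DMSO.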

Test [3] addresses human Thyroid Receptor alpha (THRa1), THRA (gene 7067) (UniProt P10827). The test is described as follows: ATG_THRa1_TRANS: Attagene TRANS-FACTORIAL HepG2 Assay for human Thyroid Receptor alpha (THRa1) (AID 2283014; active = hit-call score of the fitted dose curve at least 0.9, where 1 is the maximum). The essentials: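 Measured here is mRNA from a GAL4-UAS reporter in transfected HepG2 cells carrying a Gal4-fused receptor, 24 h post-dose. DMSO served as negative control and baseline.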

Read-out in test [4]: Interleukin-1 alpha (IL1a), IL1A (gene 3552)
In words: BSK_BE3C_IL1a: BioMAP Diversity Plus: BE3C Assay for Interleukin-1 alpha (IL1a) Biomarker Activity (AID 2283016). The following applies: primary human bronchial epithelial cells; actives raise or lower the signal. The essentials: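 BE3C primary human bronchial epithelium; cpd 24 h; IL-1a by ELISA; bidirectional fit vs DMSO; parallel SRB (0.1% SRB, 10% TCA fix, 560 nm) for cytotoxicity.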

Read-out in test [5]: Monocyte Chemoattractant Protein-1 (MCP1), CCL2 (gene 6347)
The test is described as follows: BSK_3C_MCP1: BioMAP Diversity Plus: 3C Assay for Monocyte Chemoattractant Protein-1 (MCP1) Biomarker Activity (AID 2283017). To be noted: primary human endothelial cells (HUVEC); actives raise or lower the signal. The gist of the method:
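Using human vascular primary endothelium, researchers measured MCP-1 by ELISA 24 h after treatment, with DMSO serving as negative control for bidirectional fitting.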

Read-out in test [6]: Monocyte Chemoattractant Protein-1 (MCP1), CCL2 (gene 6347)
In words: BSK_4H_MCP1: BioMAP Diversity Plus: 4H Assay for Monocyte Chemoattractant Protein-1 (MCP1) Biomarker Activity (AID 2283018). The following applies: primary human endothelial cells (HUVEC); actives raise or lower the signal. The gist of the method:
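ELISA read-out of MCP-1 from human vascular endothelial primary cells taken at 24 hours after compound exposure. Activity was fitted in both directions relative to DMSO, which served as negative control.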

Read-out in test [7]: Human Leukocyte Antigen - DR isotype (HLADR), HLA-DRA (gene 3122)
In words: BSK_3C_HLADR: BioMAP Diversity Plus: 3C Assay for Human Leukocyte Antigen - DR isotype (HLADR) Biomarker Activity (AID 2283019).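 For outcome: ELISA of cell-surface HLA-DR on HUVEC 24 h after dosing.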 The following applies: primary human endothelial cells (HUVEC); actives raise or lower the signal. The essentials:
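Compound added to primary HUVEC cultures, 24 h incubation, then HLA-DR determined by ELISA; endpoint derived by bidirectional fitting relative to DMSO negative control.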

Read-out in test [8]: Interleukin-8 (IL8), CXCL8 (gene 3576)
In words: BSK_3C_IL8: BioMAP Diversity Plus: 3C Assay for Interleukin-8 (IL8) Biomarker Activity (AID 2283020). The following applies: primary human endothelial cells (HUVEC); actives raise or lower the signal. The gist of the method: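 ELISA read-out of IL-8 from human umbilical vein endothelium, measured 24 h after chemical dosing. Activity is expressed relative to DMSO negative control, with both increases and decreases fitted.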

Read-out in test [9]: Monokine induced gamma interferon (MIG), CXCL9 (gene 4283)
In words: BSK_3C_MIG: BioMAP Diversity Plus: 3C Assay for Monokine induced gamma interferon (MIG) Biomarker Activity (AID 2283021). The following applies: primary human endothelial cells (HUVEC); actives raise or lower the signal. The essentials:
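Read-out is ELISA detection of MIG on human umbilical vein endothelial cells, taken 24 h after dosing. Gain or loss of signal was scored relative to DMSO controls using bidirectional curve fitting.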

Test [10] deals with human Vitamin D Receptor (VDR), VDR (gene 7421) (UniProt P11473). In words: ATG_VDR_TRANS: Attagene TRANS-FACTORIAL HepG2 Assay for human Vitamin D Receptor (VDR) (AID 2283022; active = hit-call score of the fitted dose curve at least 0.9, where 1 is the maximum). The gist of the method: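 Multiplexed TRANS reporter in HepG2; 24 h treatment; reporter mRNA by RT-PCR plus capillary electrophoresis; upregulation scored relative to DMSO.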
Chain of human Vitamin D Receptor (VDR), VDR (gene 7421) (P11473 whole entry, looked up): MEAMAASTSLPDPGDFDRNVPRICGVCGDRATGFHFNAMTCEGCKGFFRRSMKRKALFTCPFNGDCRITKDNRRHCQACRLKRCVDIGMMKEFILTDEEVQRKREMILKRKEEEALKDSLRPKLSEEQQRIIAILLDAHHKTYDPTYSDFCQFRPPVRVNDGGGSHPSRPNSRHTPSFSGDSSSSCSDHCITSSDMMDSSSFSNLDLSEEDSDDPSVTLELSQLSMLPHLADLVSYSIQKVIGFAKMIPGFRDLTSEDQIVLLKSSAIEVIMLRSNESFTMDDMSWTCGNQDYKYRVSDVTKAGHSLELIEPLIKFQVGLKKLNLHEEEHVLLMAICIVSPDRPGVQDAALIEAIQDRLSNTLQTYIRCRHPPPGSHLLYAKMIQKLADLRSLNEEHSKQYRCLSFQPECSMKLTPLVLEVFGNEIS
Test [11] can be described thus: BSK_3C_SRB: Viability Assessment in the BioMAP Diversity Plus: 3C Assay (AID 2283023).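 Note: fitted both ways against DMSO so a hit may be signal rise or drop.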 The following applies: primary human endothelial cells (HUVEC). The essentials: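 Overt cytotoxicity is gauged in parallel confluent HUVEC cultures by SRB total-protein staining at the time of biomarker measurement, 24 h after dosing. Gain or loss of signal is fitted versus DMSO.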

Read-out in test [12]: Matrix Metallopeptidase 1 (MMP1), MMP1 (gene 4312)
The test is described as follows: BSK_BE3C_MMP1: BioMAP Diversity Plus: BE3C Assay for Matrix Metallopeptidase 1 (MMP1) Biomarker Activity (AID 2283024). To be noted: primary human bronchial epithelial cells; actives raise or lower the signal. The essentials:
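Human bronchial epithelial cells (BE3C system) exposed to compound for 24 h; MMP1 then quantified by ELISA. Activity was fitted in both directions relative to DMSO.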

Test [13] is described as follows: BSK_3C_Vis: BioMAP Diversity Plus: 3C Assay for Morphology Visualization (AID 2283025).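 For AC50: light microscopy image of cell morphology used as background control.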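 Note: fitted both ways so gain or loss versus DMSO counts.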 The following applies: primary human endothelial cells (HUVEC). The gist of the method:
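Chemicals were added to primary human umbilical vein endothelium, cells were incubated 24 h, and morphology was then visualized by light microscopy. Gain or loss of signal was fitted bidirectionally relative to DMSO.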

Read-out in test [14]: Pselectin, SELP (gene 6403)
In words: BSK_4H_Pselectin: BioMAP Diversity Plus: 4H Assay for Pselectin Biomarker Activity (AID 2283026). To be noted: primary human endothelial cells (HUVEC); actives raise or lower the signal. The gist of the method:
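ELISA read-out of P-selectin on human umbilical vein endothelium after 24 h of dosing. Values derive from bidirectional fitting relative to DMSO. Parallel SRB protein staining flagged overt cytotoxicity.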

Test [15] is described as follows: BSK_4H_SRB: Viability Assessment in the BioMAP Diversity Plus: 4H Assay (AID 2283027).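 For AC50: curves fitted both ways versus DMSO so AC50 may be loss or gain.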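 Note: cells exposed to compound for 24 h before staining.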 To be noted: primary human endothelial cells (HUVEC). The essentials: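 Human umbilical vein endothelial cells were dosed with chemical and, after 24 h, fixed with 10% TCA, stained with 0.1% sulforhodamine B, and read at 560 nm to give total protein as a cytotoxicity measure. Bidirectional fitting relative to DMSO control.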

A short description of test [16]: BSK_BE3C_SRB: Viability Assessment in the BioMAP Diversity Plus: BE3C Assay (AID 2283028). To be noted: primary human bronchial epithelial cells. The essentials: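 SRB total-protein staining (0.1%, after TCA fixation) of chemically dosed human bronchial epithelial primary cells at 24 h; DMSO serves as the negative control for bidirectional curve fitting.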
Read-out in test [17]: Thrombomodulin, THBD (gene 7056)
In words: BSK_3C_Thrombomodulin: BioMAP Diversity Plus: 3C Assay for Thrombomodulin Biomarker Activity (AID 2283029). To be noted: primary human endothelial cells (HUVEC); actives raise or lower the signal. The essentials:
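Read-out is ELISA of thrombomodulin on human umbilical vein endothelium 24 h after chemical dosing. Gain or loss of signal is scored relative to DMSO. Overt cytotoxicity is checked in parallel cultures by sulforhodamine B staining.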

Read-out in test [18]: Urokinase-type plasminogen activator receptor (uPAR), PLAUR (gene 5329)
In words: BSK_4H_uPAR: BioMAP Diversity Plus: 4H Assay for Urokinase-type plasminogen activator receptor (uPAR) Biomarker Activity (AID 2283030). To be noted: primary human endothelial cells (HUVEC); actives raise or lower the signal. The essentials:
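Endpoint derived via bidirectional curve fitting against DMSO baseline; readout was ELISA detection of uPAR on umbilical vein endothelial cells at 24 h post-treatment, with SRB-stained parallel cultures assessing cytotoxicity.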

In test [19] the target is human Retinoid X Receptor beta (RXRb), RXRB (gene 6257) (UniProt P28702). The test is described as follows: ATG_RXRb_TRANS: Attagene TRANS-FACTORIAL HepG2 Assay for human Retinoid X Receptor beta (RXRb) (AID 2283013; active = hit-call score of the fitted dose curve at least 0.9, where 1 is the maximum). The gist of the method: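 Transfect HepG2 with GAL4-UAS multi-reporter constructs (chimeric NR-Gal4, TRANS format); dose compound 24 h; isolate RNA, RT-PCR, FAM primer extension, HpaI digest; quantify by capillary electrophoresis; positive direction vs DMSO.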
Chain of human Retinoid X Receptor beta (RXRb), RXRB (gene 6257) (P28702 whole entry, looked up, the tested form may be a part): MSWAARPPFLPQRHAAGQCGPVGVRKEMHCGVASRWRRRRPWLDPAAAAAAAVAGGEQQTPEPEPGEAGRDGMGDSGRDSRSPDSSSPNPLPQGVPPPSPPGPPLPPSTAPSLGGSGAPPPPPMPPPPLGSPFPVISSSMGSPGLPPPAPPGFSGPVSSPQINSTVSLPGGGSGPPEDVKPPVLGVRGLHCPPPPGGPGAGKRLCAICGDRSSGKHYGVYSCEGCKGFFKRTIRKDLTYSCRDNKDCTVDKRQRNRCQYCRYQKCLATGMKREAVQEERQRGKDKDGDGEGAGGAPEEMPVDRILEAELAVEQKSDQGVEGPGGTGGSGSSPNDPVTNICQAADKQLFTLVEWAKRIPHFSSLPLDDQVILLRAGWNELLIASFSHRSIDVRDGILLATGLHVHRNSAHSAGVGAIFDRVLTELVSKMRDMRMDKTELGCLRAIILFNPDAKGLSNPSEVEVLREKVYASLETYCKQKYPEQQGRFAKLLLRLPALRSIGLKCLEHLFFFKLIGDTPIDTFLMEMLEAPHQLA

Read-out in test [20]: E-selectin (Homo sapiens) (UniProt P16581)
In words: BSK_3C_Eselectin: BioMAP Diversity Plus: 3C Assay for Eselectin Biomarker Activity (AID 2283015).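 Note: cell surface E-selectin protein quantified by ELISA 24 h after dosing.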 To be noted: primary human endothelial cells (HUVEC); actives raise or lower the signal. The gist of the method: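 Endpoint derived by bidirectional fitting against DMSO vehicle; signal is ELISA-detected E-selectin from primary HUVEC at 24 h post-dosing, with parallel SRB staining (0.1% SRB, 560 nm) flagging cytotoxicity.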

Chain of human Thyroid Receptor alpha (THRa1), THRA (gene 7067) (P10827 whole entry, looked up, the tested form may be a part): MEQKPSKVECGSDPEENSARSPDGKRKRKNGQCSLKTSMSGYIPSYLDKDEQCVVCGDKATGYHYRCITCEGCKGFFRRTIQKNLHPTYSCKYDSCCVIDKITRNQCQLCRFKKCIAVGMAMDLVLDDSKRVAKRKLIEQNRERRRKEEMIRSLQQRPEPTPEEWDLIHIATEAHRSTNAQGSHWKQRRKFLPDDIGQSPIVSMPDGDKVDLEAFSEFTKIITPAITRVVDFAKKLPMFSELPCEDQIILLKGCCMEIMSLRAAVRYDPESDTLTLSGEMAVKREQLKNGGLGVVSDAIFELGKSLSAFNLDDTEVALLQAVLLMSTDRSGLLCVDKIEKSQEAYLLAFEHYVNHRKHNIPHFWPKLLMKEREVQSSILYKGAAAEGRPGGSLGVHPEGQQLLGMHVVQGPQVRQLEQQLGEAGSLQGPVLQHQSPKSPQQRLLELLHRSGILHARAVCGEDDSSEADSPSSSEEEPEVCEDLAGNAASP
Chain of E-selectin (Homo sapiens) (P16581 whole entry, looked up): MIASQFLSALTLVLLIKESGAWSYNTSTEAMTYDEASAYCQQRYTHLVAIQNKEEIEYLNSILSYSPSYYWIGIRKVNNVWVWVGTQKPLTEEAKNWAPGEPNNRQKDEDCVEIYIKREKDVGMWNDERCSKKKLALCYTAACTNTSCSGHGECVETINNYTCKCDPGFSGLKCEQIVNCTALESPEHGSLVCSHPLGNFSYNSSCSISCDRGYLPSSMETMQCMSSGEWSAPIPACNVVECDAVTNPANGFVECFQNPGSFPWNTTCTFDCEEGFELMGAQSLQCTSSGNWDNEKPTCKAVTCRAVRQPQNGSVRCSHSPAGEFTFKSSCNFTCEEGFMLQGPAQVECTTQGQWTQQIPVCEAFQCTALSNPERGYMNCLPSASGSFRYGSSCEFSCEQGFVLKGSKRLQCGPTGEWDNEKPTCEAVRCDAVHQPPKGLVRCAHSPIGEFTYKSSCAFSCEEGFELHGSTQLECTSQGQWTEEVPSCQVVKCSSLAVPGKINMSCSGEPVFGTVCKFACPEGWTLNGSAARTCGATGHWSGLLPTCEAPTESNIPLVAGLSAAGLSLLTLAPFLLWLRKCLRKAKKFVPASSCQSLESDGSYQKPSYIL
Chain of Retinoic acid receptor RXR-alpha (Homo sapiens) (P19793 whole entry, looked up, the tested form may be a part): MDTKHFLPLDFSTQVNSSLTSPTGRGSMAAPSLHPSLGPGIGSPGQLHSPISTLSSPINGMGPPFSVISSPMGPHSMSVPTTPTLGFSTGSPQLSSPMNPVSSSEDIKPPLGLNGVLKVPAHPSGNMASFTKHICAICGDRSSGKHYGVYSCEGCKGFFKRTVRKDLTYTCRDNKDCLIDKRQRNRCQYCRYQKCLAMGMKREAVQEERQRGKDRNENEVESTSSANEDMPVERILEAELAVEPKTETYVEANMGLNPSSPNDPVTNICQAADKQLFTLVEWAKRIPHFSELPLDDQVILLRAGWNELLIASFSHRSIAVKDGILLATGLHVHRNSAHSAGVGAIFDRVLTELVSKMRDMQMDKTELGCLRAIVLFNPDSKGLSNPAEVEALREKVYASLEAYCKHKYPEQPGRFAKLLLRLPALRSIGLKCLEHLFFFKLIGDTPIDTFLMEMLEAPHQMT

As for `NNC(=O)c1ccncc1`, the call in test [1], in test [2], in [3], in test [4], in test [5] and in test [6] was inactive. Further, the outcome in test [7], in test [8], in [9], in test [10], in test [11] and in test [12] was inactive. For the same molecule, the result in [13], in test [14], in test [15], in [16], in test [17] and in test [18] was inactive.
For the molecule `CCCCCOC(C)=O`, the molecule was called inactive in test [1], in test [3], in test [4], in [6], in [7] and in test [8]. Besides, the outcome in test [9], in test [10], in [11], in test [12], in [13] and in [14] was inactive. The result in [15], in test [16], in [17] and in test [18] was inactive.
As for `CCCC(CCC)C(=O)O`, the outcome in test [2], in [19], in test [20], in test [4], in test [5] and in [6] was inactive. Moreover, the result in [7], in test [8], in test [9], in test [10], in test [11] and in test [12] was inactive. For the same molecule, the outcome in test [13], in test [14], in test [15], in [16], in [17] and in test [18] was inactive.
For the molecule `c1ccc(C(O[C@@H]2CCCN(CCc3ccc4c(c3)OCO4)C2)c2ccccc2)cc1`, the molecule was classed as inactive in test [1], in [19], in [3], in [20], in test [4] and in test [5]. The result in test [9], in [14], in [16] and in [17] was inactive. In addition, the AC50 is 23.6 µM (active) in test [6]; 30.8 µM (active) in test [7]; 25.9 µM (active) in test [8]; 25.2 µM (active) in test [11]; 26.8 µM (active) in test [12]; 9.8 µM (active) in test [13]. Moreover, the half-maximal activity concentration (AC50) in test [15] was 25.4 µM (active); in [18], 15.5 µM (active).
Consider `CC(C)C(=O)Nc1ccc([N+](=O)[O-])c(C(F)(F)F)c1`, for which the call in test [2], in test [4], in [6], in test [8], in test [9] and in [11] was inactive. The outcome in test [12], in test [13], in [14], in test [15], in test [16] and in test [17] was inactive. Besides, the outcome in test [18] was inactive. Also, the figures for the half-maximal activity concentration (AC50) in test [19], in test [3] and in test [7] were 13.3 µM (active), 100 µM (active) and 34.1 µM (active), respectively.
`COc1cc2c(c(OC)c1OC)-c1ccc(OC)c(=O)cc1[C@@H](NC(C)=O)CC2`: the molecule was called inactive in [2], in [19], in test [3], in [4], in test [5] and in test [6]. The result in test [8], in test [9], in [10], in test [12], in test [16] and in [17] was inactive. Moreover, the AC50 in test [7] is 1.07 µM (active); in test [11], 0.148 µM (active); in test [13], 0.488 µM (active); in test [14], 0.293 µM (active); in test [15] it was 0.148 µM (active); in test [18], 0.148 µM (active).
Take `CCCOc1ccc(S(=O)(=O)N2CCN(CC)CC2)cc1-c1nc2c(CC)n(Cc3ccccn3)nc2c(=O)[nH]1`: the outcome in test [2], in test [19], in test [20], in test [4], in test [5] and in test [6] was inactive. Also, the result in test [7], in [8], in [9], in [10], in test [11] and in [12] was inactive. The result in [13], in test [14], in [15], in [16], in test [17] and in [18] was inactive.

Usually AC50 stands for the concentration at which the activity in the assay is half-maximal.
